Test results published in PubChem BioAssay (Tox21).
Several values for one entry are separate records, joined by “and”; a condition that tells them apart may be missing. Identical values can stand only once. Inconclusive results are not listed. A call without a number means that no potency is given here. Some compounds were tested as several samples or in several runs, with calls that do not always agree. Activity calls are given as the source filed them. Calls follow the shape of the dose curve; as a rule, active = well fitted cell-killing curve with a large enough effect in the repeat runs; inconclusive = weak or mixed curves, or effect the other way; inactive = no such curve, though single readings can be large or run the other way.

experiment: qHTS assay to identify small molecule antagonists of the sonic hedgehog signaling (Shh) pathway - cell viability counter screen (AID 1259367); conditions: NIH/3T3 Gli1-Luc viability, CellTiter-Fluor, 24 h; series mostly up to 92.4 µM; also: nearly all actives have a fitted effect of over 55% in size
Excerpt: National Center for Advancing Translational Sciences [NCATS]
NIH Chemical Genomics Center [NCGC]
U.S. Environmental Protection Agency [EPA]
National Institutes of Environmental Health Sciences [NIEHS]
National Toxicology Program [NTP]
U.S. Food and Drug Administration [FDA]
The sonic hedgehog (Shh) pathway is essential for normal embryonic development. Dysregulation of the Shh pathway can cause severe developmental defects in organs. Therefore chemicals that interfere with the pathway are potential developmental toxicants. A cell line designated 3T3Gli1-Luc (DMB/OARSA/CFSAN/FDA, Laurel, MD), a NIH/3T3 derived clone containing stably integrated Gli1-Luc reporter is used to detect chemical interference of the Shh pathway, by changes in the expression of the firefly Luc gene under the control of the Gli1 transcriptional response element. This cell line was used to screen Tox21 libraries for identifying and prioritizing the potential developmental toxicants that interfere Shh pathway. Conditioned medium-stimulated mode was used to screen for chemicals inhibiting Shh signaling. The cytotoxicity of the compounds was tested in parallel by measuring the cell viability using CellTiter-Fluor assay system (Promega, Madison, WI) in the same wells.
Tox21 Assay Protocol Summary:
3T3 Gli1-Luc cells were dispensed at 2,000 per well in 5uL of culture medium into white solid bottom 1536-well plates (Greiner Bio-One, Monroe, NC) using a Multidrop Combi (Thermo Scientific, Waltham, MA) dispenser. The assay plates were incubated at 37 C and 5% CO2 for 4hr, and then 23nL of compounds dissolved in DMSO and positive control were transferred using a Pintool station (Wako, San Diego, CA). The compound transfer was followed by the addition of 1ul conditioned medium or assay buffer using two separate tips of Flying Reagent Dispenser (FRD, Aurora Discovery, San Diego, CA). The assay plates were incubated at 37C and 5% CO2 for 24hr. For viability read, after 23hr of compound treatment, 1uL of CellTiter-Fluor reagent (Promega Corporation, Madison, WI) was added to each well of the assay plates using Flying Reagent Dispenser (FRD, Aurora Discovery, San Diego, CA) and incubated the assay plates at 37C for 1hr. The fluorescence signal was quantified using a ViewLux plate reader (Perkin Elmer, Shelton, CT).
Potency is read from the fitted curve at half-maximal effect.

Question: With CC(C)=CC1C(C(=O)OCc2coc(Cc3ccccc3)c2)C1(C)C (stereo not given) as the molecule, how does the Potency read?
Answer: inactive

Question: With CC(C)(c1cc(Cl)c(O)c(Cl)c1)c1cc(Cl)c(O)c(Cl)c1 as the molecule, how does the Potency read?
Answer: inactive

Question: For c1nc[nH]n1, which Potency is on record?
Answer: inactive

Question: With OCC(O)CO as the molecule, how does the Potency read?
Answer: inactive

Question: For CN(C)C(=O)Nc1ccc(Cl)cc1, which Potency is on record?
Answer: inactive

Question: For NC(=S)Nc1ccccc1, which Potency is on record?
Answer: inactive

Question: Which Potency does the source give for C#CCOS(=O)OC1CCCCC1Oc1ccc(C(C)(C)C)cc1 (stereo not given) here?
Answer: 21.7 µM (active) and 27.3 µM (active)

Question: With Oc1cc(Cl)ccc1Oc1ccc(Cl)cc1Cl as the molecule, how does the Potency read?
Answer: 31.4 µM (active) and inactive

Question: Which Potency does the source give for Oc1c(Cl)c(Cl)c(Cl)c(Cl)c1Cl here?
Answer: inactive

Question: With CCCCOCCOP(=O)(OCCOCCCC)OCCOCCCC as the molecule, how does the Potency read?
Answer: inactive

Question: For c1ccc(NNc2ccccc2)cc1, which Potency is on record?
Answer: inactive

Question: With Brc1ccc(Oc2cc(Br)c(Br)cc2Br)c(Br)c1 as the molecule, how does the Potency read?
Answer: inactive

Question: For CCOP(=S)(OCC)O/N=C(\C#N)c1ccccc1, which Potency is on record?
Answer: inactive

Question: For C=C(C)[C@H]1Cc2c(ccc3c2O[C@@H]2COc4cc(OC)c(OC)cc4[C@@H]2C3=O)O1, which Potency is on record?
Answer: 22 µM (active) and 6.11 µM (active)

Question: With O=[N+]([O-])c1ccc(O)c([N+](=O)[O-])c1 as the molecule, how does the Potency read?
Answer: 48.8 µM (active)

Question: Which Potency does the source give for CC1(C)C(C=C(Cl)Cl)C1C(=O)OC(C#N)c1cccc(Oc2ccccc2)c1 (stereo not given) here?
Answer: inactive

Question: Which Potency does the source give for Oc1ccc(-c2ccccc2)cc1 here?
Answer: inactive

Question: Which Potency does the source give for O=c1oc2ccccc2c(O)c1C(CC(O)c1ccc(-c2ccc(Br)cc2)cc1)c1ccccc1 (stereo not given) here?
Answer: inactive

Question: Which Potency does the source give for CCC(C)(C)c1ccc(O)cc1 here?
Answer: inactive

Question: With O=C(NC(=O)c1c(F)cccc1F)Nc1ccc(Cl)cc1 as the molecule, how does the Potency read?
Answer: inactive

Question: Which Potency does the source give for Nc1ccncc1 here?
Answer: inactive

Question: For C1=Cc2cccc3cccc1c23, which Potency is on record?
Answer: inactive

Question: For CC(C)(C)c1ccccc1O, which Potency is on record?
Answer: inactive

Question: Which Potency does the source give for NNC(=S)NN here?
Answer: inactive

Question: With CCN(CC)C(=O)/C(Cl)=C(\C)OP(=O)(OC)OC as the molecule, how does the Potency read?
Answer: inactive

Question: Which Potency does the source give for N#CCCCl here?
Answer: inactive

Question: With CC(C)c1ccc(CO)cc1 as the molecule, how does the Potency read?
Answer: inactive

Question: Which Potency does the source give for CCCCNC(=O)n1c(NC(=O)OC)nc2ccccc21 here?
Answer: 60.8 µM (active) and inactive

Question: For O=P(O)(O)CCCl, which Potency is on record?
Answer: inactive

Question: For c1ccc(P(c2ccccc2)c2ccccc2)cc1, which Potency is on record?
Answer: inactive

Question: With O=Cc1ccco1 as the molecule, how does the Potency read?
Answer: inactive

Question: Which Potency does the source give for O=[N+]([O-])c1cccc2ccccc12 here?
Answer: inactive

Question: For O=C(O)C(F)(F)C(F)(F)C(F)(F)C(F)(F)C(F)(F)C(F)(F)C(F)(F)F, which Potency is on record?
Answer: inactive

Question: Which Potency does the source give for CC(C)Oc1cc(-n2nc(C(C)(C)C)oc2=O)c(Cl)cc1Cl here?
Answer: inactive

Question: With Oc1cc(Cl)c(Cl)cc1Cl as the molecule, how does the Potency read?
Answer: inactive

Question: For O=P(Oc1ccccc1)(Oc1ccccc1)Oc1ccccc1, which Potency is on record?
Answer: inactive

Question: For Cc1ccc(OP(=O)(Oc2ccc(C)cc2)Oc2ccc(C)cc2)cc1, which Potency is on record?
Answer: inactive

Question: For Cc1cc(Cl)ccc1OCCCC(=O)O, which Potency is on record?
Answer: inactive

Question: With Nc1cccnc1 as the molecule, how does the Potency read?
Answer: inactive

Question: Which Potency does the source give for COc1ccc(C(CN(C)C)C2(O)CCCCC2)cc1 (stereo not given) here?
Answer: inactive
